Binding signal data for 1 sequence are collected here from paper PMC7862700, “An all-to-all approach to the identification of sequence-specific readers for epigenetic DNA modifications on cytosine”.

Experiment in all cases: DAPPL (digital affinity profiling via proximity ligation, sequencing); 10 mM Tris-HCl pH 7.5, 50 mM NaCl, 1 mM DTT, 4% glycerol, room temperature, 30 min; GST-TFs on glutathione beads, 16-mer random dsDNA library, 0.1% formaldehyde crosslink after washing; high values mean tight binding
One assay has as its target T1, FLI1 (Homo sapiens, UniProt Q01543 1-452).
T1 sequence: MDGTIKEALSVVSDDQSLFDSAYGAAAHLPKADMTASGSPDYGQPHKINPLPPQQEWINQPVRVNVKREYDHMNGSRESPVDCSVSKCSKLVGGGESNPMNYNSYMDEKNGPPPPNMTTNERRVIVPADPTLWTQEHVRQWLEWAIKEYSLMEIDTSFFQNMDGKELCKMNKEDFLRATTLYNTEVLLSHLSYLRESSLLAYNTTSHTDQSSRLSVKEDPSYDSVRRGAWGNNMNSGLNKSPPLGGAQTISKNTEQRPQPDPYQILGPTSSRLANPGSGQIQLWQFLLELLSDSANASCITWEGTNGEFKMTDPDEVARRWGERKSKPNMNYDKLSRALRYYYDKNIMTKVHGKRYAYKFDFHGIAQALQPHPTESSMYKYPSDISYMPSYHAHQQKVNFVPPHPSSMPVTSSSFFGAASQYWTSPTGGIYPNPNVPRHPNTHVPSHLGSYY
The note with it: protein: recombinant; tags: N-terminal GST; dsDNA, one strand shown. The method, boiled down:
(§1)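 A tag-only sample was pooled with DNA-barcoded human transcription factors that had been expressed in yeast as GST fusions and captured on glutathione beads. The pools were incubated for 30 min at room temperature with 200 nmole of a random double-stranded 16-mer DNA library in Tris/NaCl/DTT/glycerol buffer, then washed, crosslinked with 0.1% formaldehyde, proximity-ligated (BsaI/T4 ligase, 1 h, 37 °C), PCR-amplified and sequenced on an Illumina NextSeq500. Binding signal is each hexamer's read frequency for a factor divided by its frequency for the tag-only sample.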

For a further assay, the target named is T2, ELK1 (Homo sapiens, UniProt P19419 1-428).
T2 sequence: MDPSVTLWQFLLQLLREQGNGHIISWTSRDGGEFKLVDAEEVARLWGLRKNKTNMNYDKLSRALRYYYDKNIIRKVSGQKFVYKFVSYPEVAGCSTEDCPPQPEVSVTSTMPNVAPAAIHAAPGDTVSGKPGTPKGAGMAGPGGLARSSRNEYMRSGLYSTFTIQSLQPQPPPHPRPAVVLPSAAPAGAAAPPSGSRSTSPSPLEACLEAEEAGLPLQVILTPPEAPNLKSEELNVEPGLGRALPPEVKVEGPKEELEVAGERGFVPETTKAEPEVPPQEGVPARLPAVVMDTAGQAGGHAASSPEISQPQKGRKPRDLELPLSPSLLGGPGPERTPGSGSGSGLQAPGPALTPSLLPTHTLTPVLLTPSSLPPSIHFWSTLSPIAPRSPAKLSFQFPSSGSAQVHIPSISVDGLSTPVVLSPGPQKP
The note with it: protein: recombinant; tags: N-terminal GST; dsDNA, one strand shown. The method, boiled down: as §1

A further assay concerns the target T3, GABPA (Homo sapiens, UniProt Q06546 1-454).
T3 sequence: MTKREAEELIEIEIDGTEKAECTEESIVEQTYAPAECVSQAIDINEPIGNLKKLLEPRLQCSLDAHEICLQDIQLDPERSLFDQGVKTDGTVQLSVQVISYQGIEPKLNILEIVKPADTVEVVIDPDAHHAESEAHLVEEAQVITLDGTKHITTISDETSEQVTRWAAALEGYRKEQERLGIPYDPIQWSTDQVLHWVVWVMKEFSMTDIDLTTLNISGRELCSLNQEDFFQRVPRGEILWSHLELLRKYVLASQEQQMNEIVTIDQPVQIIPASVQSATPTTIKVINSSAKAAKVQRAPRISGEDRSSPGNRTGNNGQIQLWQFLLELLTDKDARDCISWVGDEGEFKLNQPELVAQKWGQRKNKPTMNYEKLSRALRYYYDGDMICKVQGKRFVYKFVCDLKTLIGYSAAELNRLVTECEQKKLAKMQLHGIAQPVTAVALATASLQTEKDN
To be noted: protein: recombinant; tags: N-terminal GST; dsDNA, one strand shown. In short, it runs like this:
as §1

The target of a further assay is T4, ERG (Homo sapiens, UniProt P11308 1-479).
T4 sequence: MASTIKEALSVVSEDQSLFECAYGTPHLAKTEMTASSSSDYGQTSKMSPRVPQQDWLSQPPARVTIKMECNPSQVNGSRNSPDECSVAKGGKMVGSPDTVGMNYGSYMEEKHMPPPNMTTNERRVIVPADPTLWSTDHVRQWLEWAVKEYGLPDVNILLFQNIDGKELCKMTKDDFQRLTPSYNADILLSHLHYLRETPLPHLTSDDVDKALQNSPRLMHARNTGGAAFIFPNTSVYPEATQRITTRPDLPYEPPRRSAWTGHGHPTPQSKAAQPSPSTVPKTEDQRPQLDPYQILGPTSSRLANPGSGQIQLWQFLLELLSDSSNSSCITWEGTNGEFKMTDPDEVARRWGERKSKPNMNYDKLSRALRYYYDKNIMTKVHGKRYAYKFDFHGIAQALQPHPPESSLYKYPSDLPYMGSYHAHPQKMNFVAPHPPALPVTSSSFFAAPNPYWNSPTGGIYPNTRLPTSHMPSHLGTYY
To be noted: protein: recombinant; tags: N-terminal GST; dsDNA, one strand shown. The method, boiled down:
as §1

The target of another assay is ELF1 (Homo sapiens, UniProt P32519 1-619). The note with it: protein: recombinant; tags: N-terminal GST; dsDNA, one strand shown. The method, boiled down: as §1
The target of a further assay is T5, EHF (Homo sapiens, UniProt Q9NZC4 1-300).
T5 sequence: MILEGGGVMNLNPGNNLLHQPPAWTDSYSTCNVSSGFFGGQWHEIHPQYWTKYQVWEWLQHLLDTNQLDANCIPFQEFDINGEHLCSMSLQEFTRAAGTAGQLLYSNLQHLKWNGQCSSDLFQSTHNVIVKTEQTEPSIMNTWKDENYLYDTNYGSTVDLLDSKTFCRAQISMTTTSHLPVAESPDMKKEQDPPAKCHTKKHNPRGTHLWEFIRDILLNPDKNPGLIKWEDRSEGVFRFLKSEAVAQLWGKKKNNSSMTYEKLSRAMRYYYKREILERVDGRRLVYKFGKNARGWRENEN
The note with it: protein: recombinant; tags: N-terminal GST; dsDNA, one strand shown. In short, it runs like this:
as §1

The next assay concerns the target SPI1 (Homo sapiens, UniProt P17947 1-270). To be noted: protein: recombinant; tags: N-terminal GST; dsDNA, one strand shown. The method, boiled down:
as §1

The target of another assay is SPIB (Homo sapiens, UniProt Q01892 1-262). The note with it: protein: recombinant; tags: N-terminal GST; dsDNA, one strand shown. In short, it runs like this: as §1
Another assay addresses T6, ELK3 (Homo sapiens, UniProt P41970 1-407).
T6 sequence: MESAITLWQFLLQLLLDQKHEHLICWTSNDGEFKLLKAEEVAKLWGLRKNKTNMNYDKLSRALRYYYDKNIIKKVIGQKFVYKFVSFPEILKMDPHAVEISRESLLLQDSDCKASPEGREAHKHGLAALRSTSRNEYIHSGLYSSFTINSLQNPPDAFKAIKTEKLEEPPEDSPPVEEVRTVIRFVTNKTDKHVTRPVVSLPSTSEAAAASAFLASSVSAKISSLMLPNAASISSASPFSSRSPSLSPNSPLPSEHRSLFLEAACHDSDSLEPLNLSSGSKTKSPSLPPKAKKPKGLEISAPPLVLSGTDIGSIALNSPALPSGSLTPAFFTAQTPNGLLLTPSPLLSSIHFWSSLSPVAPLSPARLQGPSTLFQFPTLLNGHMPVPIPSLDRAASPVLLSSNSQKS
The note with it: protein: recombinant; tags: N-terminal GST; dsDNA, one strand shown. The method, boiled down: as §1

In a further assay the target is T7, FEV (Homo sapiens, UniProt Q99581 1-238).
T7 sequence: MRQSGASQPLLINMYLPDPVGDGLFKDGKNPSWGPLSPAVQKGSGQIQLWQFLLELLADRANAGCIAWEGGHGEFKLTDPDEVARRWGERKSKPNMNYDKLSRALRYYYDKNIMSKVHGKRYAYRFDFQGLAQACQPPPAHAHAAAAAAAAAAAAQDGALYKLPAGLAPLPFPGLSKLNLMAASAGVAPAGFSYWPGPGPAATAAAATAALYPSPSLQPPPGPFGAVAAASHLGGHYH
The note with it: protein: recombinant; tags: N-terminal GST; dsDNA, one strand shown. The method, boiled down:
as §1

Another assay concerns the target ETV5 (Homo sapiens, UniProt P41161 1-510). The note with it: protein: recombinant; tags: N-terminal GST; dsDNA, one strand shown. The method, boiled down:
as §1

A further assay concerns the target HSF1 (Homo sapiens, UniProt Q00613 1-529). To be noted: protein: recombinant; tags: N-terminal GST; chain copies: 3; dsDNA, one strand shown. The method, boiled down:
as §1

The target of another assay is T8, SPIC (Homo sapiens, UniProt Q8N5J4 1-248).
T8 sequence: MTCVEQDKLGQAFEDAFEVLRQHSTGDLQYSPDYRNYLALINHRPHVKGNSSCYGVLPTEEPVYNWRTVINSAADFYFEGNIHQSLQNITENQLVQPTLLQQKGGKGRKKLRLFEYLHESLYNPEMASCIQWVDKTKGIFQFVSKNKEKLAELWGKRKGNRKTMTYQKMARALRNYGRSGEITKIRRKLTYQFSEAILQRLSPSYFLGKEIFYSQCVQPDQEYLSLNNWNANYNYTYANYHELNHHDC
The note with it: protein: recombinant; tags: N-terminal GST; dsDNA, one strand shown. The method, boiled down: as §1

A further assay concerns the target ELF4 (Homo sapiens, UniProt Q99607 1-663). To be noted: protein: recombinant; tags: N-terminal GST; dsDNA, one strand shown. The method, boiled down:
as §1

The next assay addresses T9, ELK4 (Homo sapiens, UniProt P28324-2 1-405).
T9 sequence: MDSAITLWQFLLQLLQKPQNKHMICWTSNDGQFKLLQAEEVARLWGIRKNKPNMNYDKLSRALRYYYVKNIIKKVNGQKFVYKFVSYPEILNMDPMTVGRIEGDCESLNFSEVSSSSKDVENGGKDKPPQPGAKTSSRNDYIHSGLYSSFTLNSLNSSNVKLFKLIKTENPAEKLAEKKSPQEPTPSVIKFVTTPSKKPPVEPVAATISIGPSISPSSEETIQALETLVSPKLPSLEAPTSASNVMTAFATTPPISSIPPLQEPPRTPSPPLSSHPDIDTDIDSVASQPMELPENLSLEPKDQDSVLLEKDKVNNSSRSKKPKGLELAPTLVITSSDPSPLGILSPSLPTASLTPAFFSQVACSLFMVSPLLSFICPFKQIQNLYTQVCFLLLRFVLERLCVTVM
To be noted: protein: recombinant; tags: N-terminal GST; dsDNA, one strand shown. The method, boiled down:
as §1

The next assay has as its target T10, ETV2 (Homo sapiens, UniProt O00321 1-342).
T10 sequence: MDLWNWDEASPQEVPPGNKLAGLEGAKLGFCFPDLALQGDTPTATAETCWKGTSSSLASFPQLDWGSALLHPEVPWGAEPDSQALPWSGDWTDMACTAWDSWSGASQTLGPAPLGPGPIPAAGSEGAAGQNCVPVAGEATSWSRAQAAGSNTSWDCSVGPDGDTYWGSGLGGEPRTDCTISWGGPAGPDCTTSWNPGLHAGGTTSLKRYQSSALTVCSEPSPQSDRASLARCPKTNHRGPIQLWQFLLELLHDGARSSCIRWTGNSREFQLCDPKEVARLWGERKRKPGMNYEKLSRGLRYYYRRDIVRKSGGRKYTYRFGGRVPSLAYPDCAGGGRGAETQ
To be noted: protein: recombinant; tags: N-terminal GST; dsDNA, one strand shown. In short, it runs like this: as §1

Another assay addresses T11, ELF3 (Homo sapiens, UniProt P78545 1-371).
T11 sequence: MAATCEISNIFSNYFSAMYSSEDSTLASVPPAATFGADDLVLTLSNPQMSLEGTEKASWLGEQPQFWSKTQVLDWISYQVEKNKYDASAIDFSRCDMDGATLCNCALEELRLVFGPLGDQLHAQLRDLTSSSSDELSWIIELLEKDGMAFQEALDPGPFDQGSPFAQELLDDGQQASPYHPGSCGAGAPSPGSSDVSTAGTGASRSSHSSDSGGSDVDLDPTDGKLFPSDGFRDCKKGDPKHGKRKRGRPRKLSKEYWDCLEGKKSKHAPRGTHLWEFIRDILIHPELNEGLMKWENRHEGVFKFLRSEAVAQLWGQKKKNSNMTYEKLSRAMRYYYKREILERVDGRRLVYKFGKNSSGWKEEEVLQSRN
The note with it: protein: recombinant; tags: N-terminal GST; dsDNA, one strand shown. In short, it runs like this: as §1

The target of another assay is CRX (Homo sapiens, UniProt O43186 1-299). To be noted: protein: recombinant; tags: N-terminal GST; dsDNA, one strand shown. The method, boiled down: as §1
Another assay concerns the target ETV1 (Homo sapiens, UniProt P50549 1-477). The note with it: protein: recombinant; tags: N-terminal GST; dsDNA, one strand shown. The method, boiled down:
as §1

ETV5, sequence (P41161 whole entry): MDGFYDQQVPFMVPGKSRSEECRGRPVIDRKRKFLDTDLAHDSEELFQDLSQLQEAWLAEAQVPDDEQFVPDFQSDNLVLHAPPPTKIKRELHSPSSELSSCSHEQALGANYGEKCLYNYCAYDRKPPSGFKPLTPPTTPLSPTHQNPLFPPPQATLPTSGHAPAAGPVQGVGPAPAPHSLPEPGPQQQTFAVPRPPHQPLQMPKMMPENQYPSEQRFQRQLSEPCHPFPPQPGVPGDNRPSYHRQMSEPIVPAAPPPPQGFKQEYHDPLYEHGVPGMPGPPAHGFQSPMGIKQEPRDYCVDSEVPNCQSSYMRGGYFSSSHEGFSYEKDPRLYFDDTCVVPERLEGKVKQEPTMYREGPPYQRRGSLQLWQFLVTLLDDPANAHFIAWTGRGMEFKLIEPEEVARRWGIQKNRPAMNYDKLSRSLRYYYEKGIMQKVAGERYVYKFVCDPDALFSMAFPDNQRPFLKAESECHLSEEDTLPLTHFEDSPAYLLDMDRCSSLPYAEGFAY
ELF1, sequence (P32519 whole entry): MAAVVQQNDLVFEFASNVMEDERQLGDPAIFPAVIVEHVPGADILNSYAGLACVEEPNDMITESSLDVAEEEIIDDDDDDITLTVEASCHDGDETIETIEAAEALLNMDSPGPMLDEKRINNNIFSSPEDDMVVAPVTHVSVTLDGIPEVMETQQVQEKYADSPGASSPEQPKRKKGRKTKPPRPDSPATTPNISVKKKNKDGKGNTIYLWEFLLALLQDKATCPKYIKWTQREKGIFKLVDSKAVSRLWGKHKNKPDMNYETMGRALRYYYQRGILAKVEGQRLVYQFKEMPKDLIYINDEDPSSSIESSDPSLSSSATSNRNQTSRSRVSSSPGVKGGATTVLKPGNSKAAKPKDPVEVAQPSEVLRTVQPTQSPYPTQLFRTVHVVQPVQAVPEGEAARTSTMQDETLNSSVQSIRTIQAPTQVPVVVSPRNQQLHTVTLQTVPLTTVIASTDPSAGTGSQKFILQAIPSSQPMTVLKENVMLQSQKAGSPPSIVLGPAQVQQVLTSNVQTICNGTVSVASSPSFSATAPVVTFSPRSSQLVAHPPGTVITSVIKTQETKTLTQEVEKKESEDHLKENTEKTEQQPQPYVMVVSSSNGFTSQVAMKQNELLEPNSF
ETV1, sequence (P50549 whole entry): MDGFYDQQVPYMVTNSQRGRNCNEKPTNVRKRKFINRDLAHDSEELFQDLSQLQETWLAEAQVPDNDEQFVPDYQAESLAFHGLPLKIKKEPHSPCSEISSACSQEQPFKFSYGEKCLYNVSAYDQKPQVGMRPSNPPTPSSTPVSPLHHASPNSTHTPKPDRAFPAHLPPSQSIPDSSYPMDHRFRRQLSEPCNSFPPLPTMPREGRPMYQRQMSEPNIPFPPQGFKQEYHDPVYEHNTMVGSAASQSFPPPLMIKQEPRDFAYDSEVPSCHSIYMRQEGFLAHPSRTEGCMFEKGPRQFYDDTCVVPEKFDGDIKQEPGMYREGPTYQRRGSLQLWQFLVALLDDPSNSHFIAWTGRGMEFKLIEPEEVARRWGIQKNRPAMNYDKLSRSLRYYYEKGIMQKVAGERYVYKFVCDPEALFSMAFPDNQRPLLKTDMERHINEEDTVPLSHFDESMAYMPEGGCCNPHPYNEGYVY
HSF1, sequence (Q00613 whole entry): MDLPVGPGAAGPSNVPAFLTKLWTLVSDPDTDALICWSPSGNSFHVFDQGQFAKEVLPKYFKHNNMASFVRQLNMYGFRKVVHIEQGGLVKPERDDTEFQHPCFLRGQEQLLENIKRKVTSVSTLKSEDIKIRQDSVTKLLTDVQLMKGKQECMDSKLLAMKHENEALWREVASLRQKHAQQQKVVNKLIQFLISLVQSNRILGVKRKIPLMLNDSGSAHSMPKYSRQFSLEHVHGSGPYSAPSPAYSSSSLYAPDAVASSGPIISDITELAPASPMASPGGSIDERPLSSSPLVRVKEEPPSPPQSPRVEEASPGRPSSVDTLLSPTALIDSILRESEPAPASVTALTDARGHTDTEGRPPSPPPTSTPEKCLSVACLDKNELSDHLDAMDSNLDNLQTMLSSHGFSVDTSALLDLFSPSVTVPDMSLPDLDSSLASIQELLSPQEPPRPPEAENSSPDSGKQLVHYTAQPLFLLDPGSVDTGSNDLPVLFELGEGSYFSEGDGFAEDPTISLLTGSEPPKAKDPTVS
ELF4, sequence (Q99607 whole entry): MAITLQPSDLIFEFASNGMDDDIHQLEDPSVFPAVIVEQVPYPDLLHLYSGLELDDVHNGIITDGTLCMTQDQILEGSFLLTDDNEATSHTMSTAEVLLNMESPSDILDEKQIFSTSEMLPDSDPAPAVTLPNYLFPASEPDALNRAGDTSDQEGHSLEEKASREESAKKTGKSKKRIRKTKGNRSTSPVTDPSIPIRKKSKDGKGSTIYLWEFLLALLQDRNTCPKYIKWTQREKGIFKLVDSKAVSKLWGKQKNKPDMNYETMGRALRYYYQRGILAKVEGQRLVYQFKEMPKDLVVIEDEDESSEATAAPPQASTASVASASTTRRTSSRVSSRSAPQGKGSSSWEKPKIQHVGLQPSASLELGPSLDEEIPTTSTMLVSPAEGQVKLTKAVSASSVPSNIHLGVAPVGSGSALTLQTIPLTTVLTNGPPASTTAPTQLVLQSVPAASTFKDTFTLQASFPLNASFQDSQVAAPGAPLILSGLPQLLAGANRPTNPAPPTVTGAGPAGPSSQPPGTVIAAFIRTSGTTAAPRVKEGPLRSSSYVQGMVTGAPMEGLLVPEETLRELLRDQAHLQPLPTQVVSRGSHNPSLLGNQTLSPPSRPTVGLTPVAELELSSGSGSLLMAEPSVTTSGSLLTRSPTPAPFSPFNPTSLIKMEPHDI
CRX, sequence (O43186 whole entry): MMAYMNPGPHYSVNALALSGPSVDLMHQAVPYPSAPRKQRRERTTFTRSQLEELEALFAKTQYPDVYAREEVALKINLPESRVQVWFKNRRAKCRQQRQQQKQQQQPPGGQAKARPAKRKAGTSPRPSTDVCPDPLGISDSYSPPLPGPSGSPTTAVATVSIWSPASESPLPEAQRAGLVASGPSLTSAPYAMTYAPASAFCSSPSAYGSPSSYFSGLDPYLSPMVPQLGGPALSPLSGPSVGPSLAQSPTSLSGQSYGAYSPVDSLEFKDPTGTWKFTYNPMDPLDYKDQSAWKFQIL
SPIB, sequence (Q01892 whole entry): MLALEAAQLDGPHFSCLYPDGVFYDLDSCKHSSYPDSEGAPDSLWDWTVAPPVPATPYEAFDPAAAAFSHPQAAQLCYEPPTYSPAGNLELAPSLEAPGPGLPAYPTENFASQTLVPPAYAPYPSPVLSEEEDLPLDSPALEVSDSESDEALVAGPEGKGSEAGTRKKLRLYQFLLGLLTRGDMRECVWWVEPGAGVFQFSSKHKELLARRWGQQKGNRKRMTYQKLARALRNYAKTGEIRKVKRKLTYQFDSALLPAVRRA

Take ATGATT: the binding signal was 1.22 fold enrichment (6-mer frequency, TF over GST control) with FLI1; 1.25 fold enrichment (6-mer frequency, TF over GST control) in the assay with ELK1; 1.37 fold enrichment (6-mer frequency, TF over GST control) with GABPA; 1.21 fold enrichment (6-mer frequency, TF over GST control) in the assay with ERG; 1.21 fold enrichment (6-mer frequency, TF over GST control) with ELF1; 1.22 fold enrichment (6-mer frequency, TF over GST control) in the assay with EHF. In addition, the binding signal with SPI1 is 1.17 fold enrichment (6-mer frequency, TF over GST control); with SPIB, 1.22 fold enrichment (6-mer frequency, TF over GST control); in the assay with ELK3 it was 1.09 fold enrichment (6-mer frequency, TF over GST control); with FEV, 1.15 fold enrichment (6-mer frequency, TF over GST control); in the assay with ETV5, 1.18 fold enrichment (6-mer frequency, TF over GST control); with HSF1, 1.33 fold enrichment (6-mer frequency, TF over GST control). Moreover, the binding signal with SPIC is 1.17 fold enrichment (6-mer frequency, TF over GST control); in the assay with ELF4 it was 1.12 fold enrichment (6-mer frequency, TF over GST control); with ELK4 it was 1.21 fold enrichment (6-mer frequency, TF over GST control); with ETV2, 1.26 fold enrichment (6-mer frequency, TF over GST control); in the assay with ELF3 it was 1.12 fold enrichment (6-mer frequency, TF over GST control); in the assay with CRX it was 1.58 fold enrichment (6-mer frequency, TF over GST control). Moreover, the binding signal in the assay with ETV1 was 1.19 fold enrichment (6-mer frequency, TF over GST control).
